The subject of test [1] is Vero E6 infected with SARS-CoV-2. Nature of the test: morphology score (similarity to uninfected cells); higher = more like uninfected cells. The note with it: 24 h.
For test [2] the test system is unchanged. Nature of the test: SARS-CoV-2 infection rate relative to infected DMSO; higher = more infection, active = 60 or less. The note with it: 24 h.

Regarding `CCN(CCNC(=O)Nc1ccccc1Br)c1cccc(C)c1` (10 µM), in test [1], the morphology score was -0.0408. Also, in test [2], the SARS-CoV-2 infection rate is 112% (inactive).
With `Cc1cc2nc3c(=O)[nH]c(=O)nc-3n(C[C@H](O)[C@H](O)[C@H](O)COP(=O)(O)O)c2cc1C` [riboflavin-5-phosphate-sodium] (10 µM), the morphology score in test [1] is 0.173. The SARS-CoV-2 infection rate in test [2] was 102% (inactive).
In the same order, the values of `CNCCC(Oc1ccc(C(F)(F)F)cc1)c1ccccc1` (stereo not given) [fluoxetine] (10 µM) are 0.539 and 66% (inactive).
In the same order, the values of `COc1cc(C(=O)OCCCN2CCCN(CCCOC(=O)c3cc(OC)c(OC)c(OC)c3)CC2)cc(OC)c1OC` [dilazep] (0.833333 µM) are -0.00497 and 106% (inactive).
The corresponding values for `O=C(O)[C@H](O)[C@@H](O)[C@H](O[C@@H]1O[C@H](CO)[C@H](O)[C@H](O)[C@H]1O)[C@H](O)CO` [maltobionic-acid] (10 µM) are 0.138 and 92.5% (inactive).
On to `CN(C)C(=O)Oc1cc(OC(=O)N(C)C)cc(C(O)CNC(C)(C)C)c1` (stereo not given) [bambuterol] (10 µM), for which the morphology score in test [1] is -0.145. Further, the SARS-CoV-2 infection rate in test [2] is 114% (inactive).
In the same order, the values of `COc1cc2nccc(Oc3ccc(NC(=O)NC4CC4)c(Cl)c3)c2cc1C(N)=O` [lenvatinib] (10 µM) are 0.239 and 100% (inactive).
For the compound `CCCOC(=O)c1ccccc1` [propyl-benzoate] (10 µM), the morphology score in test [1] was 0.105. The SARS-CoV-2 infection rate in test [2] is 90% (inactive).
The corresponding values for `CCc1nc2c(C)nc(C)cc2n1-c1ccc(CCNC(=O)NS(=O)(=O)c2ccc(C)cc2)cc1` [grapiprant] (10 µM) are 0.243 and 93.5% (inactive).
Turning to `CC/C(=C(/CC)c1ccc(O)cc1)c1ccc(O)cc1` [diethylstilbestrol] (10 µM), the morphology score in test [1] was -0.0992. In addition, the SARS-CoV-2 infection rate in test [2] was 102% (inactive).

The values above are taken from the supplement of paper PMC13380429.
